Data taken from PubChem BioAssay.

What follows are compounds tested against Torsin-1A (Homo sapiens) (UniProt O14656) (assay: TOR1A wild-type binding on microarray – cell lysate, small-molecule microarray, lysate, 635/667 nm, primary screen (AID 1149)). Conditions: COS7 hTOR1A-WT lysate, 635 nm fluorescence, higher = more signal.
Torsin-1A (Homo sapiens), sequence (O14656 whole entry, looked up): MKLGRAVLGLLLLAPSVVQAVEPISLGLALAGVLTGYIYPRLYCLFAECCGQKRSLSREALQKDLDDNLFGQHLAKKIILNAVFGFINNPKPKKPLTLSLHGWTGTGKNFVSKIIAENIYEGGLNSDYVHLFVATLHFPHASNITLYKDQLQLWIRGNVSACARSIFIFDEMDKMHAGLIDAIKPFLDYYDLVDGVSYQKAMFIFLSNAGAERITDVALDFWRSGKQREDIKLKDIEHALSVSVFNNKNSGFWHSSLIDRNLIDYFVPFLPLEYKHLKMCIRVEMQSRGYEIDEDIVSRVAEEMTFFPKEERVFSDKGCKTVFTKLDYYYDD

SMILES | composite z-score
CC(=O)OC[C@H]1O[C@@H](ON=C(C)C)[C@H](OC(C)=O)[C@@H](OC(C)=O)[C@@H]1OC(C)=O | 0.456
CC(C)=CCCC(C)=CCON=C1[C@H]2CCn3c(=O)n(-c4ccccc4)c(=O)n3[C@H]2[C@H](O)[C@@H]2O[C@H]12 | 1.02
COC(=O)CC=C[C@@H](C)[C@@H](C=NOC[C@@H](C)[C@H](OCc1ccccc1)C(C)C)OC | 0.155
CCOC(=O)CCN1C(=O)[C@H]2[C@H]3[C@H](O)[C@H](O)CC(=NO[C@@H]4O[C@H](CO)[C@@H](O)[C@H](O)[C@H]4O)[C@@H]3CC[C@H]2C1=O | 1.87
COC(=O)[C@H](C)NC(=O)CCC1CC(OC(=O)NCc2ccc3c(c2)OCO3)CC2(CCCC(COC(=O)NCCc3ccc(Cl)cc3)O2)O1 (stereo partly drawn) | -0.157
CC(CCN1CCCc2nc(C)c(C)cc21)=NOC[C@@H](O)COCc1ccco1 | 4.39
CC(CCN1CCCCc2nc(C)c(C)cc21)=NO[C@@H](C)c1cc(-c2c(C)cc(C)cc2C)no1 | -1.18
C[C@H]1CC[C@@H](C(=O)O)N[C@@H]1c1ccc(C#Cc2ccccc2)cc1 | 0.587
COc1ccc(O[C@H]2C=C[C@@H](c3ccccc3)O[C@@H]2COC(=O)NCc2cccc3ccccc23)cc1 | 0.0485
CC(C)CON=C1C[C@@H](O)[C@@H](O)[C@@H]2[C@@H]3C(=O)N(C(C)(C)C)C(=O)[C@@H]3CC[C@@H]12 | 3.07
CC(C)CON=C1[C@H]2CCn3c(=O)n(C)c(=O)n3[C@H]2[C@H](O)[C@@H]2O[C@H]12 | 0.558
CCOC(=O)CCN1C(=O)[C@H]2[C@H]3[C@H](O)[C@H](O)CC(=O)[C@@H]3CC[C@H]2C1=O | 0.205
CC1(C)O[C@H]2OC([C@H](O)CON3C(=O)c4ccccc4C3=O)[C@H](O)[C@H]2O1 (stereo partly drawn) | 0.0012
COc1cccc([C@H](O)Cn2cc(-c3ccc(CON=C(C)C)cc3)nn2)c1 | 0.0944
COCC#Cc1ccc([C@@H]2N[C@H](C(=O)O)CC[C@H]2C)cc1 | 0.24
O=C1C[C@H](c2ccccc2)[C@H](c2ccc(Br)cc2)O1 | -0.0753
CCCNC(=O)OC[C@H]1O[C@H](CCON=C[C@@H](NS(=O)(=O)c2ccc(C)cc2)[C@H](C)C=CCC(=O)OC)C=C[C@@H]1Oc1ccc(OC)cc1 | 0.0067

SMILES | composite z-score
CCOC(=O)[C@H](Cc1ccccc1)NC(=O)CCC1CC(OC(=O)NCCc2ccc(F)cc2)CC2(CCCC(COC(=O)NCCOc3ccccc3)O2)O1 (stereo partly drawn) | 0.227
C=CC[C@@H]1C=C[C@H](Oc2ccc(C)cc2)[C@@H](COC(=O)NCc2cccc3ccccc23)O1 | -0.0815
O=C1C2=CC[C@H]3C(=O)N(C[C@@H]4CCCO4)C(=O)[C@H]3[C@H]2[C@H](O)[C@@H]2O[C@H]12 | 0.863
CSCC[C@@H]1NC(=O)CC=C[C@@H](C)COC(=O)[C@H](C)COC1=O | 3.64
COC(=O)[C@H](Cc1ccccc1)NC(=O)[C@@H](C)CO | 0.0847
O=C1[C@H]2[C@H]3[C@H](O)[C@H](O)CC(=NOCc4ccccc4)[C@@H]3CC[C@H]2C(=O)N1c1cccc(Oc2ccccc2)c1 | 0.186
CC(C)C(=O)N[C@H]1CCCN1C(=O)C=Cc1ccccc1 | 0.445
CCN1C(=O)[C@H]2[C@H]3[C@H](O)[C@H](O)CC(=NOCC(C)C)[C@H]3CC[C@H]2C1=O | -0.284
C#CCCCON=C1[C@H]2CCn3c(=O)n(Cc4cc5c(cc4Cl)OCO5)c(=O)n3[C@H]2[C@H](O)[C@@H]2O[C@H]12 | 0.0703
COC(=O)[C@H](C)NC(=O)CCC1CC(OC(=O)NCc2cccc3ccccc23)CC2(CCCC(COC(=O)NCCOc3ccccc3)O2)O1 (stereo partly drawn) | 0.182
CO[C@H]1COC(=O)CC=C[C@@H](C)COC(=O)[C@H]2CCCN2C(=O)CC=C[C@H]1C | 2.24
O=C1C[C@@H](O)[C@@H](O)[C@@H]2[C@@H]3C(=O)N(C4CCCCC4)C(=O)[C@@H]3CC[C@@H]12 | -0.0977
CN1CCc2nc(-c3ccccc3)c(-c3ccccc3)cc2C1 | 0.214
CC(CCC(=O)OC[C@H]1O[C@H](C#Cc2ccccc2)C=C[C@@H]1Oc1ccc(C)cc1)=NOC(C)CN1CCCCc2nc(C)c(C)cc21 (stereo partly drawn) | -0.453
CO[C@@H]1C=CCC(=O)N[C@@H](C)C(=O)OC[C@@H](OC)[C@H](C)C=CCC(=O)OC[C@H]1C | 2.58
CO[C@@H]1[C@H](O)CO[C@H]1C=Cc1ccccc1 | -0.518
